Experiment [1] can be described thus: NS1 protein of Zika virus - qHTS assay to identify small molecule inhibitors in human HEK 293 cells (AID 1347053). Also: nearly all actives have a fitted effect of over 55% in size. Also: potency is read from the fitted curve at half-maximal effect. The following applies: HEK293 ZIKV MR766 infection, NS1 TR-FRET, 24 h; series mostly up to 46.1 µM. The method, boiled down:
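Read-out is a two-antibody TR-FRET for ZIKV NS1, normalized between uninfected cells and infected cells. Compound added 1 h before MR766 infection at MOI 0.5; human HEK 293 cells incubated 24 h, 37 C.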
Background: qHTS replaces the single test concentration by a dilution series.

Experiment [2] can be described thus: qHTS of pediatric cancer cell lines to identify multiple opportunities for drug repurposing: Primary screen for SJ-GBM2 cells (AID 1347091). Also: potency is read from the fitted curve at half-maximal effect. Conditions: SJ-GBM2 viability, CellTiter-Glo luminescence, 48 h; series mostly up to 46 µM. The method, boiled down: (§1)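 Eight- or eleven-point concentration series, 48 h treatment at 37 degrees C in growth media; readout CellTiter-Glo luminescence. Potency and efficacy were taken from the concentration-response curves.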

Experiment [3] in a line: qHTS of pediatric cancer cell lines to identify multiple opportunities for drug repurposing: Primary screen for SK-N-MC cells (AID 1347093). Also: potency is read from the fitted curve at half-maximal effect. Conditions: SK-N-MC viability, CellTiter-Glo luminescence, 48 h; series mostly up to 46 µM. The method, boiled down:
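Metabolically active cells were quantified by ATP-dependent luminescence (CellTiter-Glo, 15 min at room temperature) following 48 h treatment. Cells had been plated at 500-1,000 per well and settled for 5 h beforehand.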

In experiment [4] the target is Parathyroid hormone/parathyroid hormone-related peptide receptor (Homo sapiens) (UniProt Q03431). Description: qHTS for PTHR1 Agonists: Optimization Screen against the NCGC LOPAC library (AID 1347079). Conditions: HEK293 GP2 PTHR1 GloSensor cAMP luminescence, 1 h; series mostly up to 57.1 µM. The method, boiled down: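 HEK-293 GP2 cells, PTHR1 + GloSensor cAMP; 3000 cells/well, o/n. Luciferin + IBMX 0.5mM each (stock), 1 hr 37C. Cpd titration, 1 hr 37C. Lum after 15 min RT. Ctrl M-PTH(1-15) top 10uM.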
Parathyroid hormone/parathyroid hormone-related peptide receptor (Homo sapiens), sequence (Q03431 whole entry, looked up): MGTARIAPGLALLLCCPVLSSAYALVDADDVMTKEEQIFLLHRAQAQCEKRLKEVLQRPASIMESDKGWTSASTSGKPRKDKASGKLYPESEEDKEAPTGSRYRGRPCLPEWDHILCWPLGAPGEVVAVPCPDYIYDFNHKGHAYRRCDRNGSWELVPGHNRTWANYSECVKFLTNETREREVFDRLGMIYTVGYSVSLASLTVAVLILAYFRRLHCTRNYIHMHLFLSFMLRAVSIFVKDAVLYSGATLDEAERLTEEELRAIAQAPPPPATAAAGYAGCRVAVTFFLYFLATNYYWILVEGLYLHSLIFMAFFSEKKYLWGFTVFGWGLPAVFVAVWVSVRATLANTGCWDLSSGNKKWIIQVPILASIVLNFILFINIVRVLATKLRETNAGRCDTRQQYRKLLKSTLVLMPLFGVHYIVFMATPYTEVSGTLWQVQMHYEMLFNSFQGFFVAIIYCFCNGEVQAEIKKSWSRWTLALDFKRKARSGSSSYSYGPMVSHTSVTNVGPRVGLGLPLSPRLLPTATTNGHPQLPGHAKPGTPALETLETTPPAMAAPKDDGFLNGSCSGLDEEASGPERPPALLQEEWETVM

A short description of experiment [5]: qHTS of pediatric cancer cell lines to identify multiple opportunities for drug repurposing: Primary screen for TC32 cells (AID 1347089). Also: nearly all actives have a fitted effect of over 60% in size. Also: potency is read from the fitted curve at half-maximal effect. The following applies: TC32 Ewing sarcoma viability, CellTiter-Glo luminescence, 48 h; series mostly up to 45.8 µM. The method, boiled down:
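A viability screen of TC32 cells was run over 48 h, with primary MIPE doses spanning 0.78 nM–46 µM and NPC doses 0.59 nM–46 µM. ATP luminescence (CellTiter-Glo) served as the read-out.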

The nature of experiment [6]: qHTS of pediatric cancer cell lines to identify multiple opportunities for drug repurposing: Primary screen for DAOY cells (AID 1347090). Also: nearly all actives have a fitted effect of over 55% in size. Also: potency is read from the fitted curve at half-maximal effect. The following applies: DAOY medulloblastoma viability, CellTiter-Glo luminescence, 48 h; series mostly up to 46 µM. Summed up:
as §1

Experiment [7] is described as follows: qHTS of pediatric cancer cell lines to identify multiple opportunities for drug repurposing: Primary screen for A673 cells (AID 1347092). Also: nearly all actives have a fitted effect of over 45% in size. Also: potency is read from the fitted curve at half-maximal effect. The following applies: A673 Ewing sarcoma viability, CellTiter-Glo ATP luminescence, 48 h; series mostly up to 46 µM. Summed up:
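Titration-based qHTS on A673 cells: MIPE compounds spanned 11 points (0.78 nM to 46 µM final), NPC compounds 8 points (0.59 nM to 46 µM final). Viability after 48 h was measured by ATP luminescence.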

Experiment [8] addresses T1, Tyrosine-protein phosphatase non-receptor type substrate 1 (Homo sapiens) + Leukocyte surface antigen CD47 (Homo sapiens) (UniProt P78324+Q08722). Briefly: CD47-SIRPalpha protein protein interaction - LANCE assay qHTS validation (AID 1347057; active = well fitted curve in the direction sought with a large enough effect in the signal ratio, with a control signal flat, not every such curve was filed as active; the % refers to the signal ratio). The following applies: Recombinant CD47-His / biotin-SIRPalpha, TR-FRET ratio; series mostly up to 38.3 µM. Summed up:
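Inhibition of soluble CD47/SIRPalpha ectodomain association by titrated compounds, measured as 665/615 nm time-resolved FRET ratio after sequential 30 min room-temperature incubations.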
On the technique in general: TR-FRET usually uses a lanthanide donor and a delayed reading to cut background.

In experiment [9] the target is T1, Tyrosine-protein phosphatase non-receptor type substrate 1 (Homo sapiens) + Leukocyte surface antigen CD47 (Homo sapiens). Briefly: CD47-SIRPalpha protein protein interaction - HTRF assay qHTS validation (AID 1347058; active = well fitted curve in the direction sought with a large enough effect in the signal ratio, not every such curve was filed as active; the % refers to the signal ratio). Conditions: TR-FRET HTRF CD47-His / biotin-SIRPalpha binding, ratio 665/615; series mostly up to 38.3 µM. The method, boiled down:
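Soluble extracellular domains (6His-CD47, Avi-tag-biotinylated SIRPalpha) in PBS pH 7.4 with 0.05% IGEPAL CA-630. Compounds were preincubated 30 min at RT with CD47 and anti-His-Eu, then SIRPalpha and SAV-XL665 were added. TR-FRET 665/615 ratio.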

Experiment [10] shares this target. Description: CD47-SIRPalpha protein protein interaction - Alpha assay qHTS validation (AID 1347059).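 Also: bead proximity luminescence from CD47 binding SIRPalpha after compound preincubation with SIRPalpha.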 Conditions: AlphaScreen CD47-His/biotin-SIRPalpha binding, LOPAC; series mostly up to 38.3 µM. Summed up:
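In PBS (pH 7.4) with 0.05% IGEPAL CA-630, compound is preincubated with biotin-Avi-SIRPalpha ectodomain before His-CD47 ectodomain and affinity beads are added. Light-protected room-temperature incubations; AlphaScreen readout.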

Here are results for 26 compounds from PubChem BioAssay (NCATS).

Inconclusive results are not listed. Calls of active or inactive are those of the source. Unless noted, calls follow the shape of the dose curve; as a rule, active = well fitted curve in the direction sought with a large enough effect; inconclusive = small, poorly fitted or top-dose-only effect, or another doubt; inactive = no such curve, though single readings can be large; an effect the other way counts as inactive or inconclusive.

T1 sequence (P78324 whole entry, looked up, the tested form may be a part): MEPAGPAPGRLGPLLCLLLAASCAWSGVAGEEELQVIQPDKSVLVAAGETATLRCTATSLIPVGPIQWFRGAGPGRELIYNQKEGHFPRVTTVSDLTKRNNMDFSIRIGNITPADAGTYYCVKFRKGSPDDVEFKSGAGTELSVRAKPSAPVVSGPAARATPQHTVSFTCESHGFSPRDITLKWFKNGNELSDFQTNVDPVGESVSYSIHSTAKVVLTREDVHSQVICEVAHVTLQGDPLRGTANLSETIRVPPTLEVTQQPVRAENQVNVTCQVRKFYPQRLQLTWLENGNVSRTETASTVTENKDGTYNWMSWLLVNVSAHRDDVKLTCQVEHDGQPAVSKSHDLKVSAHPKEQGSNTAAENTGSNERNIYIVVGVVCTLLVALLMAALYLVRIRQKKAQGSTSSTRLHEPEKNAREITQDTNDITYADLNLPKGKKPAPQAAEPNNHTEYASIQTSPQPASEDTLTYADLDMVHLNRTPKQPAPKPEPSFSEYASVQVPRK
T1 sequence (Q08722 whole entry, looked up, the tested form may be a part): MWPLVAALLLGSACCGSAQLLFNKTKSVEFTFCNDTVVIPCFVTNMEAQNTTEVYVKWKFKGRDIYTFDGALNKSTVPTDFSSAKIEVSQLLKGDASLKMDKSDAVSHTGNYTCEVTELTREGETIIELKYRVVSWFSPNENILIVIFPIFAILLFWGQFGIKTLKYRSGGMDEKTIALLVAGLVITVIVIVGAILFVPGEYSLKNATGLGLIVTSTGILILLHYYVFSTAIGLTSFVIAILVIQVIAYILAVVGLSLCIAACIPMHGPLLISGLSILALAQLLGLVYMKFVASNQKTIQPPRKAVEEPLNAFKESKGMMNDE

Regarding `CN(C)C1CCN(C(=O)c2ccc(NC(=O)Nc3nc(N4CCOCC4)nc(N4CCOCC4)n3)cc2)CC1`, the Potency in experiment [1] is 0.418 µM (active); in experiment [2], 0.105 µM (active); in experiment [3], 0.0166 µM (active).

For the compound `CCCCCN(C)CCC(O)(P(=O)(O)O)P(=O)(O)O`, the outcome in [4] was inactive. The Potency result in experiment [5], in experiment [6], in experiment [2] and in [7] was “inactive” in each case.

For the compound `CC(C)(C)Cn1c(N)nc2ccc(-c3[nH]c(C(C)(C)C)nc3-c3ccc(F)cc3)nc21`, the values for the Potency in experiment [5], in experiment [6] and in experiment [7] were 29.4 µM (active), 23.5 µM (active) and 18.7 µM (active), respectively.

Turning to `COc1cc(N2CCC(N3CCN(C)CC3)CC2)ccc1Nc1ncc(Cl)c(Nc2ccccc2S(=O)(=O)C(C)C)n1`, the Potency result in experiment [5] and in experiment [6] was “inactive” throughout. In addition, the Potency in [3] is 0.001 µM (active).

For `C[C@@H]1CCN(C(=O)CC#N)C[C@H]1N(C)c1ncnc2[nH]ccc12`, the Potency entry in [1], in [2] and in experiment [3] was “inactive” throughout.

As to `COCCOC(=O)C1=C(C)NC2=C(C(=O)CC(c3ccccc3OC)C2)C1c1cccc(O)c1` (configuration not stated), the Potency result in experiment [1] was “inactive”. The Potency in [7] was 23.5 µM (active); in experiment [3], 18.7 µM (active).

`CCNc1cc(NC2CCC(O)CC2)nc(Nc2ccc3c(ccn3Cc3ccccc3)c2)n1` (configuration not stated): in [5], the Potency entry is “inactive”. Besides, the Potency in [2] and in [7] was 29.6 µM (active) throughout.

Take `CS(=O)c1ccc(-c2nc(-c3ccc(F)cc3)c(-c3ccncc3)[nH]2)cc1` (configuration not stated): the Potency result in experiment [5] and in experiment [6] was “inactive” throughout. Further, the Potency in [2] was 42.9 µM (active); in experiment [3], 8.55 µM (active).

Consider `CO[C@H]1C=CC=C(C)C(=O)NC2=CC(=O)C(NCCN(C)C)=C(C[C@@H](C)C[C@H](OC)[C@@H](O)[C@@H](C)C=C(C)[C@@H]1OC(N)=O)C2=O`, for which the Potency is 0.262 µM (active) in experiment [5]; 3.72 µM (active) in experiment [6]; 0.0526 µM (active) in [2]; 0.0743 µM (active) in experiment [7]; 0.187 µM (active) in experiment [3].

As to `CC1CCC(C(=O)N(c2cc(C#CC(C)(C)C)sc2C(=O)O)C2CCC(O)CC2)CC1` (configuration not stated), the Potency result in [5], in experiment [2] and in experiment [7] was “inactive” each time.

As to `C[N+](C)(C)CC(=O)O`, the Potency result in experiment [5], in experiment [6], in experiment [2] and in [7] was “inactive” in each case. Also, the Potency in [3] is 16.6 µM (active).

In the case of `COc1ccc2cc(-c3nc(-c4ccc(S(C)=O)cc4)[nH]c3-c3ccncc3)ccc2c1` (configuration not stated), the Potency result in [5] and in [6] was “inactive” each time. The Potency in [2] is 14.8 µM (active).

With `COc1ccc(Cc2nccc3cc(OC)c(OC)cc23)cc1OC`, the outcome in [8], in experiment [9], in experiment [10] and in [4] was inactive.

Regarding `CC1=C(/C=C/C(C)=C/C=C/C(C)=C/C(=O)Nc2ccc(O)cc2)C(C)(C)CCC1`, the outcome in [8], in experiment [9] and in experiment [4] was inactive. Also, the Potency in experiment [7] and in experiment [3] was 6.68 µM (active) each time.

For the compound `COc1ccc(-c2oc3c(CC=C(C)C)c(OC4O[C@H](CO)[C@@H](O)[C@H](O)[C@@H]4O)cc(O)c3c(=O)c2OC2O[C@@H](C)[C@H](O)[C@@H](O)[C@@H]2O)cc1` (some centres not stated), the Potency is 18.7 µM (active) in [1], 18.7 µM (active) in experiment [2] and 10.5 µM (active) in experiment [3].

With `O=C1NC(=O)C(=Cc2ccc3nccnc3c2)S1`, the Potency entry in experiment [1] was “inactive”. In addition, the Potency is 8.12 µM (active) in [2] and 2.29 µM (active) in [3].

Consider `O=C(Nc1cccc(Br)c1)c1cccc(S(=O)(=O)N2CCCCCC2)c1`, for which the Potency result in experiment [5] was “inactive”.

Turning to `Cc1ccc(Nc2cc(-c3cccc(N4C(=O)c5ccccc5C4=O)c3)ncn2)cc1NS(C)(=O)=O`, the Potency result in experiment [5] and in experiment [2] was “inactive” throughout.

`CCOc1ccc(Nc2nc(-c3c(C)nc4ccccn34)cs2)cc1`: the Potency entry in experiment [1] is “inactive”. Besides, the values for the Potency in experiment [7] and in experiment [3] were 0.003 µM (active) and 0.0047 µM (active), respectively.

On to `O=C(O)CCC1CCC(c2cc(F)ccc2F)(S(=O)(=O)c2ccc(Cl)cc2)CC1` (configuration not stated), for which the Potency result in experiment [1] is “inactive”. The Potency is 1.48 µM (active) in [7] and 0.0662 µM (active) in experiment [3].

As to `COc1ccc(-c2cc(=O)c3c(O)cc(O)cc3o2)cc1O`, the Potency result in experiment [1] was “inactive”. Besides, the Potency was 4.69 µM (active) in [7] and 2.64 µM (active) in experiment [3].

Consider `Cc1cc(OCCCc2c(C(=O)O)n(Cc3cccnc3)c3c(-c4c(COc5ccc(N6CCN([S+](C)(=O)[O-])CC6)cc5)nn(C)c4C)cccc23)cc(C)c1Cl`, for which the Potency result in [5] was “inactive”. For the same compound, the Potency in [6] was 18.7 µM (active); in experiment [2] it was 23.5 µM (active); in [7], 23.5 µM (active); in experiment [3], 5.9 µM (active).

As to `CC[C@H]1OC(=O)[C@H](C)C(=O)[C@H](C)[C@@H](O[C@H]2O[C@H](C)C[C@H](N(C)C)[C@@H]2O)[C@](C)(OC)C[C@@H](C)C(=O)[C@H](C)[C@H]2N(CCCCn3cnc(-c4cccnc4)c3)C(=O)O[C@]12C`, the Potency result in [5], in [6] and in [2] was “inactive” in each case.

On to `CN1C[C@H]2c3ccccc3Oc3ccc(Cl)cc3[C@@H]2C1`, for which the Potency entry in experiment [5], in [2], in [7] and in experiment [3] was “inactive” in each case.

Take `Cc1ccn(-c2ccc(-c3ncco3)cc2)c(=O)c1-c1ccc2nc(N)ncc2c1`: the Potency entry in experiment [1] was “inactive”. The Potency in experiment [3] is 3.32 µM (active).

As to `NS(=O)(=O)c1ccc(NC2=CC(=O)c3ccccc3C2=O)cc1`, the Potency result in experiment [1] and in [2] was “inactive” throughout. Further, the Potency in [3] is 10.5 µM (active).
